# Mac1 fbg enh: CD11b/CD18-fibrinogen binding enhancement; P05107+P11215; K562 CD11b/CD18 adhesion to fibrinogen, ATPlite luminescence; activation, % at 10 µM; 93,000 compounds, 0.07% hits; AID 1499;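 active = 10 µM primary screen giving 50% or more activity, confirmed by 40% or more on retest at that dose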
# CD11b adhes inh: inhibitors of human CD11b/CD18 binding to fibrinogen; P05107+P11215; K562 CD11b/CD18 adhesion to fibrinogen, ATPlite luminescence; Mn2+ added to activate the integrin; inhibition, % at 10 µM; 93,000 compounds, 0.54% hits;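 active = primary inhibition of 50% or more at 10 µM, then 40% or more on retest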
# Cav3 T inh: inhibitors of human Cav3.2 T-type calcium channel. O95180. Cav3.2-expressing cells, Fluo-4 calcium fluorescence FDSS; stronger effect = lower value. 100,000 compounds, 4% hits. AID 449739. B-score at 10 µM;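 active = single-dose well whose peak fluorescence ratio is a statistical outlier from its plate by either plate-standardised score or position-corrected B-score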
# Ec RNAP inh: blocks E. coli RNA polymerase transcription; P0A8V2; fluorescence transcription assay; inhibition, %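 (tested at 10 µM)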; 62,000 compounds, 0.2% hits; AID 559; in the data active = inhibition above about 20%;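 note: 0% = enzyme without compound and 100% = no enzyme blank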
# Target sequence (P0A8V2 whole entry, looked up): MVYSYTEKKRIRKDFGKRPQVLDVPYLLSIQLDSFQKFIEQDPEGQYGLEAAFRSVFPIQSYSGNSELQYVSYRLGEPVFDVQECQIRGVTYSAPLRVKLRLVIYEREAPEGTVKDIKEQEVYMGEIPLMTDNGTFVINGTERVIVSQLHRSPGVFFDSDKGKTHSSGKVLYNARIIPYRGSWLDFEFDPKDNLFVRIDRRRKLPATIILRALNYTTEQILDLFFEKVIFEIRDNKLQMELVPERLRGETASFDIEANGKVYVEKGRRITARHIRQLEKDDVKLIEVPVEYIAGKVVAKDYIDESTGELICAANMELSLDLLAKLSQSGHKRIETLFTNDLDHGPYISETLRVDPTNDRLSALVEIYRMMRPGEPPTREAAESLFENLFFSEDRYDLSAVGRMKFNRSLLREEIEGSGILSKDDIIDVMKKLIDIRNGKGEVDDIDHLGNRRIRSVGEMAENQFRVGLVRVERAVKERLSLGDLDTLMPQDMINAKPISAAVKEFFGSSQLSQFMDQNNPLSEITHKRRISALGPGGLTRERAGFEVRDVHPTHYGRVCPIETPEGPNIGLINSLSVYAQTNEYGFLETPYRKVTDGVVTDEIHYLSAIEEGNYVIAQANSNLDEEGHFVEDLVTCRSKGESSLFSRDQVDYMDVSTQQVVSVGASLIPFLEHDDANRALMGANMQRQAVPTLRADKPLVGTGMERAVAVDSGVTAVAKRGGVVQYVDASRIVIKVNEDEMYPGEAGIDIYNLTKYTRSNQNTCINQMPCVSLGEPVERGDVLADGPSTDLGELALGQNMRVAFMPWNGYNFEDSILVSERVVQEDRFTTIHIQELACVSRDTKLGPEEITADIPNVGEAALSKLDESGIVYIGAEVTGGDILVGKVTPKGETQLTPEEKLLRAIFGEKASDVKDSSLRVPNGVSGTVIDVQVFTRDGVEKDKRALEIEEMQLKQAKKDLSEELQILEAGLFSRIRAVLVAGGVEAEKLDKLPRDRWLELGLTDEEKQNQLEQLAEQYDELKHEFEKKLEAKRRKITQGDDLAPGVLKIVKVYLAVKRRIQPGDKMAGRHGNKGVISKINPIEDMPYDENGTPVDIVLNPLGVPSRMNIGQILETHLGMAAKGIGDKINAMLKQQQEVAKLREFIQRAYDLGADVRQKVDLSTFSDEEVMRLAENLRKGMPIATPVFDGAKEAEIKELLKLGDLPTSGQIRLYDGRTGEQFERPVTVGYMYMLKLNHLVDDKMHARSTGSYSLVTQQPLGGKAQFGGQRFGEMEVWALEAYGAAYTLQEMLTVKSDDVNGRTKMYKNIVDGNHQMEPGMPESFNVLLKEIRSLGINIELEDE
# PTK2B oligo ant: antagonists of human Pyk2 oligomerization; Q14289; AID 1347419; 99,000 compounds, 0.83% hits; Q293 cells, Pyk2 FERM NanoBiT luminescence; stronger effect = lower value; z-score (the deposit names both 25 µM and 10 µM);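 active = Z-score of -3 or lower, scaled per plate to the spread of control and sample wells; inactive = z-score above -3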;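 note: negative z-score means lost luminescence so less FERM oligomerization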
# The depositor's hits bear a star; · = no result given. This is a sample that favours compounds with a hit; in the whole collection about 4.2% have one here.
SMILES,Mac1 fbg enh,CD11b adhes inh,Cav3 T inh,Ec RNAP inh,PTK2B oligo ant
CCC(C)c1ccc(O)c(N)c1 (configuration not stated),-2,-18,-0.067,28*,-0.5
COc1cccc(CNc2ccc(Br)cn2)c1O,·,·,-6.5*,0,-1.1
CCOc1ccc2[nH]c(=O)c(CN(Cc3ccc(F)cc3)C(=O)c3ccco3)cc2c1,-2,-1,-4.3*,8,1.5
COC(=O)c1cccc(COC(=O)c2ccc(CS(=O)(=O)c3ccc(C)cc3)cc2)c1,6,-1,0.029,·,0.31
O=C(CN(c1ccccc1)S(=O)(=O)c1ccccc1)N/N=C/c1ccco1,-2,-8,·,·,·
COCCn1c(-c2ccc(OC)cc2)cnc1SCC(=O)Nc1cccc2ccccc12,0,-7,-8.1*,·,-0.97
Cc1ccccc1-n1nc(C(=O)c2cccs2)cc(-c2nc3ccccc3[nH]2)c1=N,·,·,-0.11,·,-2.9
C(=C\c1ccccc1)/CSc1nnc(-c2ccccn2)n1Cc1ccco1,-2,11,-5.5*,13,-0.71
N#CC1(C#N)CC(C=O)=C(N)C1(C#N)CC(=O)C12CC3CC(CC(C3)C1)C2 (configuration not stated),0,7,·,·,·
C#CCn1c(S(=O)(=O)Cc2ccc(C)cc2)nc(-c2ccccc2)c1-c1ccccc1,5,-2,-7.8*,·,-3.4*
O=c1[nH]c(CN(CCO)CCO)nc2c1C1(CCCCC1)Cc1ccccc1-2,0,1,-11*,9,-1
COC(=O)CNC(c1ccccc1)c1cc(C)ccc1NC(=O)CNC(=O)OCc1ccccc1 (configuration not stated),-4,-7,-7.2*,·,-1.1
Cc1cc(C)c2cc(CN(Cc3nnnn3C3CCCCC3)CC3CCCO3)c(=O)[nH]c2c1 (configuration not stated),4,7,-1.3,2,0.57
O=C(/C=C/c1ccc(Cl)cc1)NC(=S)Nc1ccc(NC(=O)c2ccco2)cc1,23,2,·,·,·
Cc1nn(-c2ccccc2)c(N2CCCC2)c1/C=C1\N=C(c2ccc(OC(C)C)cc2)OC1=O,0,33,·,·,·
O=C1CC(c2nc3ccccc3[nH]2)CN1c1cccc(C(F)(F)F)c1 (configuration not stated),·,·,-5.4*,5,·
COc1ccc(C2CC(c3ccccc3)n3nc(NC(=O)c4cccs4)nc3N2)cc1 (configuration not stated),-5,6,·,3,-2.9
COc1ccc2nc(-n3c(O)c(C4=c5ccccc5=NC4=O)[nH]c3=S)sc2c1,-4,-20,·,·,-3.2*
Cc1c2cc(O)c(=O)cc-2oc2cc(O)c(O)cc12,6,7,-3.9*,·,-1.4
C=CCNC(=S)NNc1nc2c(c(=O)[nH]1)C1(CCCCC1)Cc1ccccc1-2,-7,101,·,·,·
COc1ccc(Cn2cc(F)c(=O)n(CCC(C)C)c2=O)cc1[N+](=O)[O-],-6,6,-0.00036,·,-0.12
CC(C)CCOC(=O)C1C(c2ccccc2)C(C(=O)O)C1c1ccccc1 (configuration not stated),-4,-2,-1.2,·,2.5
Cc1ccc(S(=O)(=O)Nc2ccc3nc(-c4cccn4C)[nH]c3c2)cc1,1,2,-5.7*,10,-0.28
CCC(C)(C(=O)NC1CCCC1)N(Cc1ccco1)C(=O)c1ccc2c(c1)OCO2 (configuration not stated),·,·,-3.6*,2,0.37
COc1ccccc1OCCSc1nnnn1-c1ccc(C)cc1,5,-8,-5*,5,·
SMILES,Mac1 fbg enh,CD11b adhes inh,Cav3 T inh,Ec RNAP inh,PTK2B oligo ant
Cc1noc(C)c1COC(=O)C1(c2cccc(F)c2)CCCC1,-1,10,-5*,1,1.6
O=C(NC1CCCCC1)c1sc(=S)n2c1[nH]c(=O)c1ccccc12,-10,105*,-6.3*,1,-3*
CCN(CC)CCP(=O)(c1ccccc1)c1ccccc1,-2,-8,-4*,·,0.07
O=C(NC1CCCC1)C(c1ccccc1)N(C(=O)c1ccno1)c1ccccc1 (configuration not stated),·,·,0.58,·,-1.9
O=C(O)C[C@H]1c2ccc(C(F)(F)F)cc2S(=O)(=O)N1Cc1ccccc1,·,·,1.1,·,·
CN1CCC(=C2c3ccccc3C=Cc3ccccc32)CC1,·,·,-5*,5,·
COCCOC(=O)C(C#N)c1nc2ccccc2nc1N1CCN(Cc2ccccc2)CC1 (configuration not stated),1,0,-3.7,11,0.79
Cc1cc(Cl)c(S(=O)(=O)Nc2ccc3c(c2)OCO3)cc1OCC(=O)NC1CCCCC1,0,-55,-4.2*,·,-1.4
O=C(CSc1nc2ccccc2c(=O)[nH]1)N1CCN(S(=O)(=O)c2ccccc2)CC1,·,·,-0.59,·,1
CCCCCCCCC(=O)NC(NC(=S)N1CCOCC1)C(Cl)(Cl)Cl (configuration not stated),·,·,-4.2*,·,-0.04
Cc1ccc(S(=O)(=O)N2CCN(CC(=O)NC(=O)NCc3ccccc3)CC2)cc1C,1,-11,0.76,·,-0.04
C=CCc1cccc2cc(C(=O)Nc3ccc(S(=O)(=O)Nc4nnc(CC)s4)cc3)c(=O)oc12,39,-5,·,·,·
CCCCN(CCCC)CCCNC(=O)C12CN(Cc3ccccc3)CC1C(c1cccc([N+](=O)[O-])c1)=NO2 (configuration not stated),-1,-2,-3.2*,·,·
COc1c(N2CCNC(C)C2)c(F)cc2c(=O)c(C(=O)O)cn(C3CC3)c12 (configuration not stated),·,·,0.32,-8,·
CC(C)Oc1cc(NC(=O)CS(=O)CC(=O)Nc2cccc(C(F)(F)F)c2)c(Cl)cc1Cl (configuration not stated),-4,23,-3.8*,·,-0.44
O=C(Nc1cccc(Cl)c1)c1ccc(-n2cncn2)c([N+](=O)[O-])c1,-6,2,-0.49,·,-1.2
COc1cccc(C(=O)N2CCN(S(C)(=O)=O)CC2)c1,-2,7,0.12,·,-0.08
COC(=O)Cc1cc(=O)[nH]c(Nc2nc3ccccc3o2)n1,·,·,3.5*,4,-1
Cc1ccc(Cn2c(NS(=O)(=O)c3ccccc3)nc3ccccc32)cc1,·,·,-1.9,·,-1.4
COc1ccc(-c2cc3ccccc3n2CC(O)CN2CCC(C)CC2)cc1 (configuration not stated),·,·,-0.95,·,·
COCCn1c(SCC(=O)Nc2ccc(Cl)cn2)nc2ccccc21,0,-13,-2.2,·,-1.8
CC1CCN(c2ccccc2NC(=S)NC(=O)c2cccs2)CC1,14,-19,-6.3*,·,-0.45
CCCCN(CCCC)C(=O)/C=C/c1cccc([N+](=O)[O-])c1,-2,6,-6*,·,0.4
O=C(CCCOc1ccccc1)N1CCN(c2ccccc2)CC1,0,4,-4.3*,·,-0.02
COC(=O)C1=C(N)Oc2cc(N(C)C)ccc2C1c1ccccc1OC (configuration not stated),-1,-9,-7*,·,-0.8
SMILES,Mac1 fbg enh,CD11b adhes inh,Cav3 T inh,Ec RNAP inh,PTK2B oligo ant
CCCN1CCCc2cc(CN(CCCN3CCOCC3)C(=O)Nc3ccc(OCC)cc3)ccc21,0,65*,-2.1,·,-0.55
CNC(=O)NC(=O)CSc1nc2cc(C(=O)OC)ccc2c(=O)n1-c1ccccc1,-1,-3,-1.6,7,-0.27
CCOC(=O)Cc1csc(NC(=O)c2sc3nc4c(C)cc(C)cc4cc3c2N)n1,148,-49,-3.3,·,0.29
Cc1ccc(/C=C/C(O)=C2/C(=O)N(C)C3(C)CC2c2ccccc2O3)cc1 (configuration not stated),3,-4,-2.4,·,-0.61
CC(C)CN(CC(C)C)C(=O)Cc1coc2ccc3ccccc3c12,0,21,-4.9*,·,-0.61
O=C(NC(NC(=S)Nc1ccc(Cl)cc1Cl)C(Cl)(Cl)Cl)c1cccc([N+](=O)[O-])c1 (configuration not stated),·,·,-4.9*,·,0.76

# Source: PubChem (several laboratories)
